Measured values published in ChEMBL document CHEMBL2218924, “A broad activity screen in support of a chemogenomic map for kinase signalling research and drug discovery” (Biochem J, 2013).

Experiments:
[1] = biological target: Death-associated protein kinase 1 (Homo sapiens) (UniProt P53355); conditions: at 10 µM
[2] = biological target: Death-associated protein kinase 2 (Homo sapiens) (UniProt Q9UIK4); conditions: at 1 µM
[3] = biological target: Death-associated protein kinase 2 (Homo sapiens) (UniProt Q9UIK4); conditions: at 10 µM
[4] = biological target: T1, Serine/threonine-protein kinase DCLK2 (Homo sapiens) (UniProt Q8N568); conditions: at 1 µM
T1 sequence (whole entry): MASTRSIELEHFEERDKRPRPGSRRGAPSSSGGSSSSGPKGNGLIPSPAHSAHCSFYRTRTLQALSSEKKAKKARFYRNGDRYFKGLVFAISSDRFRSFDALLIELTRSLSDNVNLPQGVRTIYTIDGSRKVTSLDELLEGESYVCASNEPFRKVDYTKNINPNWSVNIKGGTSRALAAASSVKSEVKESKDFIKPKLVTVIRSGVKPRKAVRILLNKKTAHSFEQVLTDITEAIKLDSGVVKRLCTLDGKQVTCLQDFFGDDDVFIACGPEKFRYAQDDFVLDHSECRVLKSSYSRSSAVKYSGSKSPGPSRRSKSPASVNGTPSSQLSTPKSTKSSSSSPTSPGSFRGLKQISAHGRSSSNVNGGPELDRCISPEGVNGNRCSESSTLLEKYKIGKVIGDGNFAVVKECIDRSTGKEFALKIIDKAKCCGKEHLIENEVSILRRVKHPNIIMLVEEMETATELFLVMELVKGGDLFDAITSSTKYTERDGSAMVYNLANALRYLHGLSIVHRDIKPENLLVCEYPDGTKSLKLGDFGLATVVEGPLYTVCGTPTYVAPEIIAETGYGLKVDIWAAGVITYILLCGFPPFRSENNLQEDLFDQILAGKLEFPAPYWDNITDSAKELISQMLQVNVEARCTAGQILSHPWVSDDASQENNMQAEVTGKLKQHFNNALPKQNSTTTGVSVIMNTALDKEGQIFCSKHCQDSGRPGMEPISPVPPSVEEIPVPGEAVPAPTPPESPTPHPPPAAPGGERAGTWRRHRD

[5] = biological target: T1, Serine/threonine-protein kinase DCLK2 (Homo sapiens); conditions: at 10 µM
[6] = biological target: T2, Discoidin domain-containing receptor 2 (Homo sapiens) (UniProt Q16832); conditions: at 1 µM
T2 sequence (whole entry): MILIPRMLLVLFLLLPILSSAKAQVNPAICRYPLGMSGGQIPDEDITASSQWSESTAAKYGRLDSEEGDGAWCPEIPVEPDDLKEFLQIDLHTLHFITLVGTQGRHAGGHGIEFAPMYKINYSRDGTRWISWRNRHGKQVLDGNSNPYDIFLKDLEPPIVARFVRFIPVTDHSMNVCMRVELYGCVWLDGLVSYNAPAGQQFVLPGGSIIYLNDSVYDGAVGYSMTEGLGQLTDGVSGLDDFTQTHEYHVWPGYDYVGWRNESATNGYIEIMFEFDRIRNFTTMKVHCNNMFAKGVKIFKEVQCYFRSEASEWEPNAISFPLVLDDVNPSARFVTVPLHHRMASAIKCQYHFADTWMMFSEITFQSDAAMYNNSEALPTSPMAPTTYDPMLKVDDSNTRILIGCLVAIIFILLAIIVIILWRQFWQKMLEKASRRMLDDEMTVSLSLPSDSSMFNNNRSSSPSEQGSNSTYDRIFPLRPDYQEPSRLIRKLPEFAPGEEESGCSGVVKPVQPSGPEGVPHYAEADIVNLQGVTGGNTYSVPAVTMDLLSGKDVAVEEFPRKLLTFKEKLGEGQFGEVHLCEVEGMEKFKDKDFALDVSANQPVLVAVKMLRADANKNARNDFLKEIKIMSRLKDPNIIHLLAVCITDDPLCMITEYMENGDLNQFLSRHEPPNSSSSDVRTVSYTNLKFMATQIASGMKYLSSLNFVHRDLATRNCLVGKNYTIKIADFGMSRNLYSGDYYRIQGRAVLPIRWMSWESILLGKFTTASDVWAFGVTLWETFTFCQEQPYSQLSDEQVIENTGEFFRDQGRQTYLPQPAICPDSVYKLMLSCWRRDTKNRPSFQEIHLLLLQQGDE

[7] = biological target: T2, Discoidin domain-containing receptor 2 (Homo sapiens); conditions: at 10 µM
[8] = biological target: T3, Myotonin-protein kinase (Homo sapiens) (UniProt Q09013); conditions: at 1 µM
T3 sequence (whole entry): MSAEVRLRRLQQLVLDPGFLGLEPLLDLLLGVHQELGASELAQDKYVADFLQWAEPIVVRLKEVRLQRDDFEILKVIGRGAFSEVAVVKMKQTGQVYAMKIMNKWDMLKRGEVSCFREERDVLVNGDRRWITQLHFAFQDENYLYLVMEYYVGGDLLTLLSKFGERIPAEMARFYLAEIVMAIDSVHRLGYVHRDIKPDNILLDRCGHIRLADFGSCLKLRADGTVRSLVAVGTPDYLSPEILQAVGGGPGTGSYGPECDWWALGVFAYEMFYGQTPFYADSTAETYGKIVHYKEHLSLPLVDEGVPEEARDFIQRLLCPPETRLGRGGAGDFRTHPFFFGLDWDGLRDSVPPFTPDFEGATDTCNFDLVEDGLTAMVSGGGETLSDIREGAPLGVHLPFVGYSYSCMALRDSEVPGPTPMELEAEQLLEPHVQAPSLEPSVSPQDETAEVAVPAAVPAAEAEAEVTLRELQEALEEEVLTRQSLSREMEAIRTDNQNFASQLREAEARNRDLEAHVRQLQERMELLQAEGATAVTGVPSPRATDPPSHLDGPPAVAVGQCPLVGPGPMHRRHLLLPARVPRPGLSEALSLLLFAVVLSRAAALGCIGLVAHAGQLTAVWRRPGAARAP

[9] = biological target: T3, Myotonin-protein kinase (Homo sapiens); conditions: at 10 µM
[10] = biological target: T4, Serine/threonine-protein kinase 17A (Homo sapiens) (UniProt Q9UEE5); conditions: at 1 µM
T4 sequence (whole entry): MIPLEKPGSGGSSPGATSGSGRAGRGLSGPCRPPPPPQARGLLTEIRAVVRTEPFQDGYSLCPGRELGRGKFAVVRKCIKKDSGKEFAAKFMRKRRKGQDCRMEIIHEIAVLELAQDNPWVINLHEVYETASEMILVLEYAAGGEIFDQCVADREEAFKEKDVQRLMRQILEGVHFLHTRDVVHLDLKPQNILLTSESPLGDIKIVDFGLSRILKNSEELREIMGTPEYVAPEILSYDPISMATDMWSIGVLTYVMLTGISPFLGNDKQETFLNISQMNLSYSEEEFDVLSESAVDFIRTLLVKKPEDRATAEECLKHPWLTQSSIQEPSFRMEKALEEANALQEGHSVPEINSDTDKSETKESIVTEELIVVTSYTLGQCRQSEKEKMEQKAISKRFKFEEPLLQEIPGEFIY

[11] = biological target: T4, Serine/threonine-protein kinase 17A (Homo sapiens); conditions: at 10 µM
[12] = biological target: T5, Dual specificity tyrosine-phosphorylation-regulated kinase 2 (Homo sapiens) (UniProt Q92630); conditions: at 1 µM
T5 sequence (whole entry): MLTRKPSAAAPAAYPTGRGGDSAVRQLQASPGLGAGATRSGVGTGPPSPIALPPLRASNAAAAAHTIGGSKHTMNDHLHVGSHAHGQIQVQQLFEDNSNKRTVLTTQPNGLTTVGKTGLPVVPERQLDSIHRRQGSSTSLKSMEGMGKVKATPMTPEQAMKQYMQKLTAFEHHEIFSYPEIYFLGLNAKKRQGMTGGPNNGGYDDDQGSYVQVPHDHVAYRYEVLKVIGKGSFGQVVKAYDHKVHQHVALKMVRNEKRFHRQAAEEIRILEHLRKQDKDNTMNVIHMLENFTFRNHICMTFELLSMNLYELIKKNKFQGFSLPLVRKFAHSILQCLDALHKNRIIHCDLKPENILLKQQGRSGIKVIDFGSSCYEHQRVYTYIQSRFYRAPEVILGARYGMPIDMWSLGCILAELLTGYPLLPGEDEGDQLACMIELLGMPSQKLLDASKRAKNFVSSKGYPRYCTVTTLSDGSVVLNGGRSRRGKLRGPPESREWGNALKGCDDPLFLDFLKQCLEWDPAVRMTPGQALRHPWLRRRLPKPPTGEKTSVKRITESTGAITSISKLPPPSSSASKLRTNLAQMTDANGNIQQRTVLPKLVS

[13] = biological target: T5, Dual specificity tyrosine-phosphorylation-regulated kinase 2 (Homo sapiens); conditions: at 10 µM
[14] = biological target: T6, Ephrin type-A receptor 1 (Homo sapiens) (UniProt P21709); conditions: at 1 µM
T6 sequence (whole entry): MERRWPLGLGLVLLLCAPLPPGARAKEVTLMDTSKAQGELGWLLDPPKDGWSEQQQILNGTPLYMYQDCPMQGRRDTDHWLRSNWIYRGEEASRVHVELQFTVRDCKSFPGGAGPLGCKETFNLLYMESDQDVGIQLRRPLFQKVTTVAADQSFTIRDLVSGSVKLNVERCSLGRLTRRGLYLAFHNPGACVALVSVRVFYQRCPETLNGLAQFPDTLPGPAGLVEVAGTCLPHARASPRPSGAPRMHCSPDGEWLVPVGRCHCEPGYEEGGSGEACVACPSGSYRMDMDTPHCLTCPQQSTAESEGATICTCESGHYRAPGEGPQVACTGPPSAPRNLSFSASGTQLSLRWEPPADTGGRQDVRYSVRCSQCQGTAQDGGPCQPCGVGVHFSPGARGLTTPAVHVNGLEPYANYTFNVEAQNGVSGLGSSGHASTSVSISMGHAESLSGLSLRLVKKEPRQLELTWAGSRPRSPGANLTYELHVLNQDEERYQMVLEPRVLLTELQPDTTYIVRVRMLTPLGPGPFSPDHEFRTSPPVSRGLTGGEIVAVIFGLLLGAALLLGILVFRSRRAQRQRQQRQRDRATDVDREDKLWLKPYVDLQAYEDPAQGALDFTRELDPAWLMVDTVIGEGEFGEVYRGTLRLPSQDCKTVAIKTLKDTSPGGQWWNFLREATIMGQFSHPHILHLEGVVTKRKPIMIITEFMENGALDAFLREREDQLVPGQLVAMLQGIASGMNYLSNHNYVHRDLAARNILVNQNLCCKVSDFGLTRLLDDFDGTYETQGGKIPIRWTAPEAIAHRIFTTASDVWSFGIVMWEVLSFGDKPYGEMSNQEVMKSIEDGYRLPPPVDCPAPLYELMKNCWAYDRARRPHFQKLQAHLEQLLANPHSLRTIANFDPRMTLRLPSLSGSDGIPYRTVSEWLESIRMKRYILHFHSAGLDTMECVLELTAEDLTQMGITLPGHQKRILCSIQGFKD

[15] = biological target: T6, Ephrin type-A receptor 1 (Homo sapiens); conditions: at 10 µM
[16] = biological target: Ephrin type-A receptor 2 (Homo sapiens) (UniProt P29317); conditions: at 1 µM
Chain of Ephrin type-A receptor 2 (Homo sapiens) (P29317 whole entry): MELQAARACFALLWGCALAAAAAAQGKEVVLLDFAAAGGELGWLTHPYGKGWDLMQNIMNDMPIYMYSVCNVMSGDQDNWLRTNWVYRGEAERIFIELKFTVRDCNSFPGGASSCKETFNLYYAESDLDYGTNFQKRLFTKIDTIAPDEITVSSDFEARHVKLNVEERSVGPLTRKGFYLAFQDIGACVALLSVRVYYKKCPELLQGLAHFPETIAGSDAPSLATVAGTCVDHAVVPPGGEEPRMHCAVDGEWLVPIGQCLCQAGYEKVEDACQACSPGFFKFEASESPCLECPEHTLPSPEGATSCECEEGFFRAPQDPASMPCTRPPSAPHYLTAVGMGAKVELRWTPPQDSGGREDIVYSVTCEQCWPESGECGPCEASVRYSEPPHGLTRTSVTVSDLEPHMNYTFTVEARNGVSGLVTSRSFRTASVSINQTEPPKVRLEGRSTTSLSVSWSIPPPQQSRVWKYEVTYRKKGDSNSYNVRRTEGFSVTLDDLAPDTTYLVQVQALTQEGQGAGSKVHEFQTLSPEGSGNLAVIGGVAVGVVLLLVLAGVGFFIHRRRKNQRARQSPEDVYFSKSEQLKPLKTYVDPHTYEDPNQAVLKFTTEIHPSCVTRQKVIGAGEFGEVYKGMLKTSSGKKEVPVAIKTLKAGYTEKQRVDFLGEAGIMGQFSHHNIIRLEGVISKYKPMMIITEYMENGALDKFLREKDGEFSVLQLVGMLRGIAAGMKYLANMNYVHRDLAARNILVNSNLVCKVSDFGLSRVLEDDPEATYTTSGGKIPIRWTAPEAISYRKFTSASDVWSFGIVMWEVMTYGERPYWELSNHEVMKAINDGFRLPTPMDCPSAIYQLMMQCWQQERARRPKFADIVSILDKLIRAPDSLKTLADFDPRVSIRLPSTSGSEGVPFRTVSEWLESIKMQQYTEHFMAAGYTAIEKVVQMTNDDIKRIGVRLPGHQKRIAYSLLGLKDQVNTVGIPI

[17] = biological target: Ephrin type-A receptor 2 (Homo sapiens) (UniProt P29317); conditions: at 10 µM
[18] = biological target: T7, Ephrin type-A receptor 3 (Homo sapiens) (UniProt P29320); conditions: at 1 µM
T7 sequence (whole entry): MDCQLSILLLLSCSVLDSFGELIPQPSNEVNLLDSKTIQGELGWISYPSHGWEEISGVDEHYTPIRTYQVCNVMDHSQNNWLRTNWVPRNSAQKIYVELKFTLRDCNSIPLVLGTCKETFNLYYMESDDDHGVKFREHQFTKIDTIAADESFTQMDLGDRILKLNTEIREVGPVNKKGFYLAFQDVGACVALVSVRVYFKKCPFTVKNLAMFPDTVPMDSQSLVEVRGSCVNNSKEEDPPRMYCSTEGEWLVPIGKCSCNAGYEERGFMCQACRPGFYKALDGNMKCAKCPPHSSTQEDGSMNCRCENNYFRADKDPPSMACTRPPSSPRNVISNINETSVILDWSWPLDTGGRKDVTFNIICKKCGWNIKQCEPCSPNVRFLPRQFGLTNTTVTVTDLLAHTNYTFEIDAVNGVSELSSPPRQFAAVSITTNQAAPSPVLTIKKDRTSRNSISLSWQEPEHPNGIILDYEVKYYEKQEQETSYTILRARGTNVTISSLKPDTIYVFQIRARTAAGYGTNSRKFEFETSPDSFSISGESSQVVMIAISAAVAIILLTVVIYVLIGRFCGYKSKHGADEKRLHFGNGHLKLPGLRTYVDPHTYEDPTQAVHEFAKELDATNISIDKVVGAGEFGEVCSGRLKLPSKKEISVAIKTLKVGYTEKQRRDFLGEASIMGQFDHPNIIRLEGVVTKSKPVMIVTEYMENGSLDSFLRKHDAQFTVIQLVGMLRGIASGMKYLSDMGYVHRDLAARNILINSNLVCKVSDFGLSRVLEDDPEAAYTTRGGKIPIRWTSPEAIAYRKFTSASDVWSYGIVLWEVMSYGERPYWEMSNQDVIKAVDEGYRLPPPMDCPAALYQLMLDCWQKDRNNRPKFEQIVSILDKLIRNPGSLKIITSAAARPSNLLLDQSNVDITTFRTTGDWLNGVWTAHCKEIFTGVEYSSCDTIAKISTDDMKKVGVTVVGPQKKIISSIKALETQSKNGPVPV

Chain of Death-associated protein kinase 1 (Homo sapiens) (P53355 whole entry, looked up): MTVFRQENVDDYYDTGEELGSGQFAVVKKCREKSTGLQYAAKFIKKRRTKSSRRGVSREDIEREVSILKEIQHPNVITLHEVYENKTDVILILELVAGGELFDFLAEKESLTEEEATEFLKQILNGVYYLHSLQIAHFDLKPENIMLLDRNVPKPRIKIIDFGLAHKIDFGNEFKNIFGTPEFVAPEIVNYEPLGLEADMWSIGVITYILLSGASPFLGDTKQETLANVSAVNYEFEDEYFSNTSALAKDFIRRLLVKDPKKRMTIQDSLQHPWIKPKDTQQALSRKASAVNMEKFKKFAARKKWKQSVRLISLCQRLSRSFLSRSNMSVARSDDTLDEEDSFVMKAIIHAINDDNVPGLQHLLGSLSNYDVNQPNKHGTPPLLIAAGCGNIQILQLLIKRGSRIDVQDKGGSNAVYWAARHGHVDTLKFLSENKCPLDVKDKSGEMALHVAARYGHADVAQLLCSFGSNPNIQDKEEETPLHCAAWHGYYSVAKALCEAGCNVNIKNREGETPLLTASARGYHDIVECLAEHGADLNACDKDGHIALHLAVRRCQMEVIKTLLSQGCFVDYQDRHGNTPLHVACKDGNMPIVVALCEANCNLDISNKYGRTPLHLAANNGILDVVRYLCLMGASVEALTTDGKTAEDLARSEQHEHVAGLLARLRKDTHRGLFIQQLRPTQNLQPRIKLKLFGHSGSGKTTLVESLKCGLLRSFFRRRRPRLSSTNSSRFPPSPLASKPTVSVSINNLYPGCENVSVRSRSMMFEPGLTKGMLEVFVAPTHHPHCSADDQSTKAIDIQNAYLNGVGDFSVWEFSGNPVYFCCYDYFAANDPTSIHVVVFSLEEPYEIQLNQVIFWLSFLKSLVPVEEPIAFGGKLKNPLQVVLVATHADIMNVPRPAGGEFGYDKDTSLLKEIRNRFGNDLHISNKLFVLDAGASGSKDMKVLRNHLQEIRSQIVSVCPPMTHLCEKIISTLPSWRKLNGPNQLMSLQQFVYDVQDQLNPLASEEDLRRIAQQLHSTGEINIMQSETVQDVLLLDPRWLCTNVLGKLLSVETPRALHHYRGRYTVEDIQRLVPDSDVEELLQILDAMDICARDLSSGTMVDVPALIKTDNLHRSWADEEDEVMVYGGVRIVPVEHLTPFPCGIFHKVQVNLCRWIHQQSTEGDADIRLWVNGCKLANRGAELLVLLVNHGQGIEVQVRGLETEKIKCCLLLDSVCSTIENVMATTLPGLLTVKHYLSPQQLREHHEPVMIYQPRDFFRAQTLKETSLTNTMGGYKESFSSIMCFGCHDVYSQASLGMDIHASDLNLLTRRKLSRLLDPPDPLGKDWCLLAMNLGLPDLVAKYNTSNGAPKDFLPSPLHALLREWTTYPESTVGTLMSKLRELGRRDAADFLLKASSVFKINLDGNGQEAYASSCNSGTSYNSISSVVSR
Chain of Death-associated protein kinase 2 (Homo sapiens) (Q9UIK4 whole entry, looked up): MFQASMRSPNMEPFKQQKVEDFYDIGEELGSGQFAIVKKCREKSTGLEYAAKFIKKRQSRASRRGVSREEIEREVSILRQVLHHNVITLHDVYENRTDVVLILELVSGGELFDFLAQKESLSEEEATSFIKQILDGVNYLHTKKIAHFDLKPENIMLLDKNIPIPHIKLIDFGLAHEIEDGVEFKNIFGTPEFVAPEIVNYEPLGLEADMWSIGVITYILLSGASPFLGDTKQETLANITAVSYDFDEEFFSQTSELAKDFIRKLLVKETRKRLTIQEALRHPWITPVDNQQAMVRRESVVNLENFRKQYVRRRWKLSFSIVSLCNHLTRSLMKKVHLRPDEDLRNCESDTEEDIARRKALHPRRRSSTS

Row | SMILES | residual activity [1] [%] | residual activity [2] [%] | residual activity [3] [%] | residual activity [4] [%] | residual activity [5] [%] | residual activity [6] [%] | residual activity [7] [%] | residual activity [8] [%] | residual activity [9] [%] | residual activity [10] [%] | residual activity [11] [%] | residual activity [12] [%] | residual activity [13] [%] | residual activity [14] [%] | residual activity [15] [%] | residual activity [16] [%] | residual activity [17] [%] | residual activity [18] [%]
1 | COc1ccc(S(=O)(=O)N(CCO)c2ccccc2CN(C)C/C=C/c2ccc(Cl)cc2)cc1 | 65 | 100 | 87 | 91 | 107 | 97 | 97 | 99 | 89 | 95 | 87 | 100 | 91 | 97 | 76 | 96 | 86 | 97
2 | CO[C@H]1C[C@@H]2CC[C@@H](C)[C@@](O)(O2)C(=O)C(=O)N2CCCC[C@H]2C(=O)O[C@H]([C@H](C)C[C@@H]2CC[C@@H](O)[C@H](OC)C2)CC(=O)[C@H](C)/C=C(\C)[C@@H](O)[C@@H](OC)C(=O)[C@H](C)C[C@H](C)/C=C/C=C/C=C/1C | 108 | 93 | 110 | 137 | 360 | 115 | 110 | 145 | 139 | 113 | 149 | 99 | 101 | 84 | 65 | 110 | 120 | 103
3 | O=c1cc(-c2cccc3c2Sc2ccccc2S3)oc(N2CCOCC2)c1 | 81 | 106 | 89 | 118 | 85 | 93 | 100 | 120 | 105 | 106 | 93 | 101 | 95 | 105 | 94 | 100 | 82 | 100
4 | COc1ccc(C(=O)Nc2sc3c(c2C(N)=O)CCCC3)cc1OC | 86 | 90 | 105 | 86 | 61 | 101 | 98 | 113 | 127 | 125 | 111 | 98 | 90 | 92 | 111 | 109 | 107 | 110
